Inconclusive results are not listed. Active and inactive are the calls of the source. No rule for the calls is given here.
Assay: growth inhibition of wild-type RFP versus H38-humanized GFP E. coli, dose response, H38 mutant GFP vs wild-type RFP, cherry-pick (AID 977627)
Details: E. coli H38 humanized ribosome GFP strain, fluorescence, 24 h; activity: measured here: wild-type RFP strain growth, at 50 µM, stronger effect = lower value; series mostly up to 50 µM; activity change, negative = inhibition: at the top concentration

Compound | activity [%] | activity change, negative = inhibition
Cc1noc(C)c1NC(=O)Nc1ccc2c(c1)C(=O)N([C@H](C)CO)C[C@@H](C)[C@@H](CN(C)C(=O)Nc1ccc3c(c1)OCO3)OCCCC[C@@H](C)O2 | -3.93 | 
CCOc1ccccc1NC(=O)c1ccc2ccccc2c1 | 5.09 | 5.48 (inactive)
COC(=O)c1c(NC(=O)CCC(=O)O)sc(Cc2ccccc2)c1C | -41.2 | 
CC1(Cc2ccccc2C#N)C(=O)Nc2cc(-c3ccccc3Cl)ccc21 (stereo not given) | -20 | 

From PubChem BioAssay AID977627 (Broad Institute, 2014)
